Results taken from PubChem BioAssay (Tox21).
Records with an inconclusive call do not appear. Active and inactive are the calls of the source. The call rests on the fitted dose curve; in most records, active means well fitted cell-killing curve with a large enough effect in the repeat runs; inconclusive means weak or mixed curves; inactive means no such curve, though single readings can be large or run the other way.

Test: qHTS assay to identify small molecule antagonists of the peroxisome proliferator-activated receptor delta (PPARd) signaling pathway - cell viability counter screen (AID 743213); further: nearly all actives have a fitted effect of over 50% in size
Conditions: PPARd-bla HEK293H viability, CellTiter-Glo luminescence, 17 h; series mostly up to 62 µM; viability change, negative = cytotoxic: at the top concentration
Source text: U.S. Tox21 Program National Center for Advancing Translational Sciences [NCATS] NIH Chemical Genomics Center [NCGC] U.S. Environmental Protection Agency [EPA] National Institutes of Environmental Health Sciences [NIEHS] National Toxicology Program [NTP] U.S. Food and Drug Administration [FDA] Tox21 Assay Overview: The peroxisome proliferator-activated receptors (PPARs) are lipid-activated transcription factors of the nuclear receptor superfamily with three distinct subtypes namely PPAR alpha, PPAR delta (PPARd) and PPAR gamma. All these subtypes heterodimerizes with Retinoid X receptor (RXR) and have different physiological functions. […] To identify the compounds that inhibit PPAR-delta signaling, GeneBLAzer PPAR delta UAS-bla HEK293H cell line (Invitrogen, Carlsbad, CA, USA) containing a beta-lactamase reporter gene under the control of an Upstream Activator Sequence (UAS) was used to screen the Tox21 compound library. The cytotoxicity of the Tox21 compound library against the PPARd-bla cell line was tested in parallel by measuring the cell viability using CellTiter-Glo assay (Promega, Madison, WI) in the same wells.
Tox21 Assay Protocol Summary: PPARd-bla cells were dispensed at 3000 cells/5uL/well in 1536-well black wall/clear bottom plates using a Multidrop Combi (Thermo Fisher Scientific, Waltham, MA) dispenser. After the assay plates were incubated at 37 C and 5% CO2 for 5 h, 23 nL of compounds dissolved in DMSO, positive controls or DMSO only was transferred to the assay plate by a Pintool station (Kalypsys, San Diego, CA), followed by addition of 1ul L165041 (300 nM, final concentration in the wells). The assay plates were incubated at 37 C for 17 h, and then 1 uL of LiveBLAzerTM B/G FRET substrate was added using a Bioraptr Flying Reagent Dispenser (FRD) workstation (Beckman Coulter, Indianapolis, IN, USA). The assay plates were incubated at room temperature for 2 h and fluorescence intensity was measured by an Envision plate reader (PerkinElmer, Shelton, CT). For cell viability readout that measures cytotoxicity, 3 ul/well of CellTiter-Glo reagent was added into the assay plates using a Bioraptr FRD. After 30 min incubation at room temperature, the luminescence intensity in the plates was measured using a ViewLux plate reader (PerkinElmer).
On the % scale 0 is the no-effect control and ±100 the full control effect.

SMILES | viability change, negative = cytotoxic
Cc1ncc(CNC(=O)N(CCCl)N=O)c(N)n1 | 13.1% (inactive)
CN1C[C@@H](NS(=O)(=O)N(C)C)C[C@@H]2c3cccc4c3c(cn4C)C[C@H]21 | -11.4% (inactive)
CC1CCC(=O)O1 (stereo not given) | 1.61% (inactive)
N#Cc1ccncc1 | 16.1% [at 80.4 µM] (inactive)
ClC(Cl)(Cl)C(Cl)(Cl)Cl | -2.27% [at 80.4 µM] (inactive)
CCCCC(=O)Cl | 7.54% [at 80.4 µM] (inactive)
ClCC(Cl)(Cl)Cl | -4.64% [at 80.4 µM] (inactive)
COP(N)(=S)Oc1ccccc1C(=O)OC(C)C (stereo not given) | 9.47% (inactive)
COc1ncc(F)c2nc(S(=O)(=O)Nc3c(F)cccc3F)nn12 | -19.1% (inactive)
CNC(=O)O/N=C(\C)SC | -3.75% (inactive)
CNC(=O)N(C)c1nc2ccccc2s1 | -13.8% (inactive)
Nc1c(Br)cc([N+](=O)[O-])cc1[N+](=O)[O-] | 2.75% [at 80.4 µM] (inactive)
COc1ccc(C(=O)N2CCCC2=O)cc1 | 10% (inactive)
C=CC1CC=CCC1 (stereo not given) | -7.01% (inactive)
CC(C)(C)OC(=O)c1ncn2c1[C@@H]1CCCN1C(=O)c1c(Br)cccc1-2 | 1.86% (inactive)
O=C1CN=C(c2ccccc2)c2cc([N+](=O)[O-])ccc2N1 | 4.13% (inactive)
Clc1ccccc1N1CCNCC1 | -12.5% (inactive)
CCN(CC)CCOC(=O)C(C)(c1ccccc1)c1ccccc1 | -11.5% (inactive)
BrCCCCCCBr | 2.01% (inactive)
O=c1oc2ccccc2c(O)c1C1CCCc2ccccc21 (stereo not given) | -4.57% (inactive)

SMILES | viability change, negative = cytotoxic
CCOC(=O)C(c1c(O)c2ccccc2oc1=O)c1c(O)c2ccccc2oc1=O | 8.11% (inactive)
O=C(CCCN1CCC(n2c(=O)[nH]c3ccccc32)CC1)c1ccc(F)cc1 | 1.4% (inactive)
CNC(=O)Oc1c(C(C)(C)C)cc(C)cc1C(C)(C)C | -0.0213% (inactive)
CC1=C(C(=O)O)N2C(=O)[C@@H](N)[C@H]2SC1 | -7.71% [at 28.9 µM] (inactive)
CCOP(=S)(OCC)Oc1cc(-c2ccccc2)on1 | -3.63% (inactive)
O=C(N[C@H]1CN2CCC1CC2)c1cc2ccoc2cn1 | -17.7% (inactive)
O=P(O)(Oc1ccccc1)Oc1ccccc1 | 3.78% (inactive)
CC(=O)Nc1cc([As](=O)(O)O)ccc1O | 8.12% (inactive)
COC(=O)c1ccccc1S(=O)(=O)NC(=O)N(C)c1nc(C)nc(OC)n1 | 28.4% [at 80.4 µM] (inactive)
COc1cc(OC)nc(NC(=O)NS(=O)(=O)c2ncccc2C(=O)N(C)C)n1 | -2.31% (inactive)
CN1CCN(C(=O)O[C@H]2c3nccnc3C(=O)N2c2ccc(Cl)cn2)CC1 | 9.8% (inactive)
CC(=O)[C@H]1CC[C@H]2[C@@H]3CC[C@H]4C[C@H](O)CC[C@]4(C)[C@H]3C(=O)C[C@]12C | 6.55% (inactive)
OC(c1ccc(F)cc1)(c1cncnc1)c1ccccc1Cl (stereo not given) | 20.9% (inactive)
CC1CN1P(=O)(N1CC1C)N1CC1C (stereo not given) | -14.1% (inactive)
O=CNC(N1CCN(C(NC=O)C(Cl)(Cl)Cl)CC1)C(Cl)(Cl)Cl (stereo not given) | 1.48% (inactive)
COP(=S)(OC)Oc1ccc(S(N)(=O)=O)cc1 | -0.16% (inactive)
CCCCP(CCCC)CCCC | 5.12% (inactive)
CC(Cl)(Cl)[N+](=O)[O-] | 1.59% (inactive)
CCOP(=S)(OCC)SCSc1ccc(Cl)cc1 | 3.53% (inactive)
CCCSP(=S)(OCC)Oc1ccc(Cl)cc1Cl (stereo not given) | 1.41% (inactive)
